Drawing on PubChem BioAssay (EPA / NIEHS), this text covers outcome and AC50 for 40 compounds.

Active and inactive are the calls of the source. Rule for the calls: active = hit-call score of the fitted dose curve at least 0.9, where 1 is the maximum; inactive = score below 0.9.

This test is described as follows: ATG_GLI_CIS: Attagene CIS-FACTORIAL HepG2 Assay for human Zinc Finger Protein GLI1 (AID 2282945). Particulars: HepG2, Attagene cis-factorial reporter mRNA, GLI element; actives raise or lower the signal. A digest of the protocol: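 HepG2 cells transiently transfected with cis-promoter multiplexed reporter units report endogenous transcription factor activity. After 24 h chemical exposure, reporter mRNA was quantified by RT-PCR, 6-FAM labelling, HpaI digestion and capillary electrophoresis, with bidirectional fitting against DMSO.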
In the case of `Nc1c(Oc2ccccc2)cc(O)c2c1C(=O)c1ccccc1C2=O`, the compound was classed as inactive.

`C=CCN=C=S`: the outcome was inactive.

Turning to `C[C@]12CC[C@@H](O)C[C@@H]1CC[C@@H]1[C@@H]2CC[C@]2(C)C(=O)CC[C@@H]12`, the compound was called inactive.

On to `C#CCOC(=O)/C=C(C)/C=C/CC(C)CCCC(C)C` (stereo not given), for which the call was inactive.

With `C=C(C)[C@@H]1CC=C(C=O)CC1`, the compound was called inactive.

`CN(C)[C@@H]1C(=O)C(C(N)=O)=C(O)[C@@]2(O)C(=O)C3=C(O)c4c(O)ccc(Cl)c4[C@@](C)(O)[C@H]3C[C@@H]12`: the compound was classed as inactive.

Consider `Cc1cc(C)cc(C)c1`, for which the compound was called inactive.

Turning to `O=c1[nH]c2ccccc2n1C1CCN(CCCC(c2ccc(F)cc2)c2ccc(F)cc2)CC1`, the outcome was inactive.

For `C=CCCl`, the compound was called inactive.

For the compound `C1CN2CCN1CC2`, the compound was called inactive.

Turning to `COCC(=O)N(c1c(C)cccc1C)[C@H](C)C(=O)OC`, the compound was called inactive.

With `CCCSP(=S)(OCC)Oc1ccc(SC)cc1` (stereo not given), the result was inactive.

On to `CCOc1ccc(N)cc1`, for which the compound was classed as inactive.

Turning to `COc1ccc([N+](=O)[O-])cc1O`, the compound was classed as inactive.

For the compound `OC(Cc1ccccc1Cl)(Cn1[nH]cnc1=S)C1(Cl)CC1` (stereo not given), the compound was classed as inactive.

As to `CC(C)(C)c1ccccc1O`, the result was inactive.

As for `CC(C)[N+](=O)[O-]`, the compound was called inactive.

With `CCCCCCCCCCCCc1cccc(S(=O)(=O)O)c1`, the result was inactive.

Consider `O=C(CCl)Nc1ccccc1`, for which the AC50 (in general, the midpoint of the concentration-response curve, whichever way the signal moves) was 25.5 µM (active).

Take `CC(C=O)Cc1ccc2c(c1)OCO2` (stereo not given): the compound was called inactive.

For the compound `BrCCCCBr`, the call was inactive.

As to `CC(C)O.CC(C)O.OCCN(CCO)CCO.OCCN(CCO)CCO.[Ti]`, the call was inactive.

Turning to `CCCCOC(C)=O`, the compound was called inactive.

For the compound `Cc1ccc(OP(=O)(Oc2ccc(C)cc2C)Oc2ccc(C)cc2C)c(C)c1`, the AC50 was 25.7 µM (active).

Regarding `CC(C)(C)c1ccc(CCOc2ncnc3ccccc23)cc1`, the outcome was inactive.

Consider `CCOc1cc(C=O)ccc1O`, for which the compound was called inactive.

Regarding `Clc1cc(C(Cl)(Cl)Cl)cnc1Cl`, the compound was called inactive.

On to `CCCCS(=O)(=O)Cl`, for which the outcome was inactive.

For `N#Cc1ccccc1N`, the call was inactive.

Take `OCCN(CCO)CCO`: the call was inactive.

With `BrCC(Br)c1ccccc1` (stereo not given), the compound was classed as inactive.

On to `C=CC(Cl)CCl` (stereo not given), for which the result was inactive.

`O=[N+]([O-])c1ccc(Cl)c([N+](=O)[O-])c1`: the outcome was inactive.

Take `CCC(C)(C#N)N=NC(C)(C#N)CC` (stereo not given): the call was inactive.

For `CC(C)(C1CCC(O)CC1)C1CCC(O)CC1` (stereo not given), the compound was called inactive.

In the case of `C=CC(=O)NC(C)(C)CC(C)=O`, the compound was called inactive.

Take `Cc1cc(SCc2sc(-c3ccc(C(F)(F)F)c(F)c3)nc2C)ccc1OCC(=O)O`: the compound was called inactive.

On to `c1ccc2sc(SNC3CCCCC3)nc2c1`, for which the AC50 is 159 µM (active).

Consider `CCOC(=O)C(SP(=S)(OC)OC)c1ccccc1` (stereo not given), for which the outcome was inactive.

Take `c1csc(-c2ccc(-c3cccs3)s2)c1`: the result was inactive.
